Among all 360,000 compounds or so, about 1,500 (0.42%) were called active. The entries come from a sample that favours actives as a whole. Values without a mark were called inactive. Cut-off read from the data, not from the text of the source: active = inhibition above about 8.5%; inactive = the rest.
tested on: HIV-1 gp120 / PG9 antibody interaction; assay: binders of HIV-1 gp120 antibody PG9, primary screen, biochemical, TR-FRET (AID 624416); settings: TR-FRET gp120-PG9 antibody binding; at 6.7 µM; active compounds read high

| Compound | inhibition |
| --- | --- |
| CCC(C)C(=O)Nc1cc([N+](=O)[O-])ccc1Cl (configuration not stated) | -4.15% |
| CCCc1nc(SCC(=O)Nc2ccc(S(=O)(=O)N(C)C)cc2)c2ccccc2n1 | 27% (active) |
| CCCCNc1cccc2c1S(=O)(=O)N[C@@H](C)CO2 | -0.83% |
| COC(=O)C1=C(C)N(Cc2ccccc2C(F)(F)F)C(=NCc2ccc(C(F)(F)F)cc2)NC1c1ccc(F)cc1 (configuration not stated) | -2.66% |
| O=C1C(=O)N(CCN2CCOCC2)C(c2ccccn2)/C1=C(/O)c1ccc(Cl)cc1 (configuration not stated) | 0.67% |
| CC(=O)c1sc(NC(=O)CCCOc2ccccc2C)nc1C | 12% (active) |
| O=C(NCc1ccccc1)[C@@H]1CCCN1C(=O)[C@H]1CCCN1C(=O)c1cccc(Cl)c1 | -0.83% |
| COC(=O)C1=C(C)N(Cc2cccc(C(F)(F)F)c2)C(=NCc2ccccc2)NC1c1ccc(Cl)cc1 (configuration not stated) | -1.36% |
| COc1cc(N)c(Cl)cc1C(=O)OCC(=O)c1ccc2c(c1)NC(=O)CO2 | -0.01% |
| C#CC(C)(C)NC(=O)c1cnc(-c2ccccc2)nc1-c1ccccc1 | -1.56% |
| CCOc1cc2ccccc2cc1C(=O)Nc1ccccn1 | 12.2% (active) |
| Cc1[nH]c2ccccc2c1SCC(=O)Nc1nccs1 | -0.77% |
| FC(F)(F)c1nc(-c2ccccc2)ncc1-c1nnnn1-c1ccccc1 | -0.69% |
| CC(C)C[C@H](NC(=O)CC1CCCC1)C(=O)N1CCC[C@H]1C(=O)NCc1ccccc1 | -0.84% |
| COC(=O)[C@]12C[C@H](CC(=O)NCc3ccccc3)C(=O)N(CCC3=CCCCC3)C1=C[C@H](C(C)(C)C)O[C@@H]2C | -0.45% |
| O=C1C(=O)N(CCCN2CCOCC2)C(c2ccc([N+](=O)[O-])cc2)/C1=C(\O)c1ccc2c(c1)OCCO2 (configuration not stated) | -1.43% |
| CCOC(=O)c1ccc(NC(=O)Cn2cnc3cc(C)c(C)cc32)cc1 | -1.34% |
| COCc1cc(C)nc(SCC(=O)Nc2cccc(C)c2)c1C#N | -0.32% |
| CCN(CC)S(=O)(=O)c1cc(C(=O)Nc2ccccn2)ccc1C | -1.5% |
| Cc1nc2cc(NC(=O)CSc3nc4c(C)cccc4cc3C#N)ccc2s1 | 16% (active) |
| COc1ccc(NC(=O)CC(NC(C)c2ccccc2)C(=O)O)cc1 (configuration not stated) | -1.77% |

| Compound | inhibition |
| --- | --- |
| C=CCOc1cccc(C2C(C(=O)c3ccc(C)o3)=C(O)C(=O)N2c2nnc(C)s2)c1 (configuration not stated) | 2.85% |
| Nc1nc2c(ncn2[C@@H]2O[C@H](C(=O)N[C@@H](Cc3ccccc3)C(=O)NCc3ccccc3)[C@@H](O)[C@H]2O)c(=O)[nH]1 | 0.08% |
| Cc1ccc(-n2ncc3c(=O)n(-c4ccc(C)c(C)c4)c(-c4ccco4)nc32)cc1 | 9.24% (active) |
| COc1ccc(CNC(=O)c2cc(C(=O)C3CC3)c[nH]2)cc1 | -0.91% |
| Cc1nnc(SCC(=O)NCc2cccs2)[nH]c1=O | 1.17% |
| CCn1c(CNC(=O)c2ccco2)nnc1SCC(=O)Nc1cccc(F)c1 | -1.17% |
| CC1(C)OC(=O)C2=C(CC(CCc3ccccc3)OC2c2ccc(Cl)cc2)O1 (configuration not stated) | 1.11% |
| O=c1[nH]c(-c2ccccc2)cn1C1CCN(Cc2ccc(-c3nc4ccc(F)cc4nc3-c3ccccc3)cc2)CC1 | 1.31% |
| CN(C)C(=O)N1CCN(C(=O)[C@@H](Cc2ccccc2)NC(=O)[C@H]2O[C@@H](n3ccc(N)nc3=O)[C@H](O)[C@@H]2O)CC1 | -2.32% |
| O=C(NCCc1ccccn1)c1cc(C(=O)C2CCCCC2)c[nH]1 | 10.2% (active) |
| Cc1nc(-c2ccccc2)sc1-c1nnc(C2CC2)o1 | -1.07% |
| CCCCCCNC(=O)CSc1nccn1Cc1ccccc1 | 0.53% |
| O=C1COc2ccc(C(=O)COC(=O)c3cccnc3Cl)cc2N1 | -1.31% |
| S=c1[nH]c2ccccc2c2ccccc12 | 41.9% (active) |
| CCCNC(=O)CSc1nc(Cc2ccccc2)nc2ccccc12 | 0.37% |
| COc1cc(OC)cc(C(=O)NCCSCc2ccc(Cl)cc2)c1 | -1.65% |
| COC(=O)[C@]12C[C@H](CC(=O)NCc3ccc(OC)c(OC)c3)C(=O)N(Cc3ccccc3)C1=C[C@H](C(C)C)O[C@@H]2C1CC1 | -0.45% |
| COCCNC(=O)c1cc2c(Br)ccc(Br)c2nc1N | 9.73% (active) |
| CCc1ccc(C(=O)CSc2nnc(C)c(=O)[nH]2)cc1 | -0.93% |
| O=C(NCc1ccc(Cl)cc1)c1cc2c(nc3sccn32)s1 | 28.4% (active) |
| OC(c1ccccc1)(c1ccccc1)C1CCN(CCCOc2ccc(-c3ccsc3)cc2)CC1 | 1.88% |

| Compound | inhibition |
| --- | --- |
| COCCCNc1nc2c(-c3cccc(C(F)(F)F)c3)nnn2c2ccccc12 | 0.39% |
| O=C(COC(=O)c1ccccc1Cl)NC1CCCCCCC1 | -1.4% |
| COC(=O)c1c(-c2ccc(OC)cc2)c2c(c3c4cc(OC)ccc4n(S(=O)(=O)c4ccc(F)cc4)c13)C(=O)N(C)C2 | 1.03% |
| CCOc1ccc(C2/C(=C(/O)c3ccc4c(c3)CC(C)O4)C(=O)C(=O)N2CCCn2ccnc2)cc1 (configuration not stated) | 1.05% |
| CCc1cccc(NC(=O)C2CCCN(S(=O)(=O)c3ccc4[nH]c(=O)ccc4c3)C2)c1 (configuration not stated) | 0.8% |
| CCCCOCC1CN(CCCC)S(=O)(=O)c2c(Oc3ccc(F)cc3)cccc2O1 (configuration not stated) | -0.05% |
| COC(=O)c1ccc(NC(=S)NN2CCOCC2)cc1 | -2.64% |
| CCOC(=O)CNC(=O)N(C)[C@H]1C[C@H]2c3[nH]c4c(-c5ccc6c(c5)OCO6)cccc4c3CCN2C(=O)[C@H]1[C@H](C)O | -0.88% |
| Cc1ccc(-n2ncc3c2ncn2nc(-c4ccco4)nc32)c(C)c1 | 1.54% |
| COc1cccc(-n2c(SCC(=O)NC3CCCCC3)nc3n[nH]c(C)c3c2=N)c1 | 0.99% |
| C[C@@H]1ON(C)[C@H]2C[C@H]3c4cc(N5CCOCC5)ccc4CCN3C[C@@H]12 | -1.04% |
| Cn1c(SCC(=O)Nc2ccc(Br)cc2F)nnc1-c1ccco1 | 2.43% |
| C#CCN([C@@H](C)C(=O)OCC)S(=O)(=O)c1ccc(Br)cc1F | -1.25% |
| CC(C)CNc1cccc2c1S(=O)(=O)N[C@H](C)CO2 | -0.69% |
| Cc1ccc(-n2c(SCC(=O)NCCC3=CCCCC3)nc3n[nH]c(C)c3c2=N)cc1Cl | 35.7% (active) |
| C=CCN1C(=O)N(Cc2ccccc2)c2ccccc2S1(=O)=O | -0.26% |
| CC(C)N(c1ccccc1)c1ncnc(NCCC(=O)O)c1[N+](=O)[O-] | -1.67% |
| Cc1ccc(C)c(CN2CCC(CNC(=O)C3CCCN(c4ncnc5c4nc4n5CCCCC4)C3)CC2)c1 (configuration not stated) | -0.22% |
| Cc1cc(OC(=O)NCCc2ccc(F)cc2)ccc1F | 0.4% |
| Cc1nc2nc(SCC(=O)c3ccccc3)[nH]c2cc1Br | 29.2% (active) |
| O=C(N[C@H](C(=O)N1CCC[C@H]1C(=O)NCCc1ccccc1Cl)c1ccccc1)c1ccccc1 | 1.57% |

| Compound | inhibition |
| --- | --- |
| Cc1cc(C)cc(NC(=O)C2CCCN(S(=O)(=O)c3ccc4[nH]c(=O)ccc4c3)C2)c1 (configuration not stated) | 11.4% (active) |
| C[C@H](O)[C@@H]1CN2CCc3ccc(-c4ccc5c(c4)OCO5)cc3[C@@H]2C[C@@H]1N(C)C(=O)C1CCCCC1 | 2.47% |
| Nc1ncnc2c1ncn2[C@@H]1O[C@H](C(=O)N[C@@H](CCc2ccccc2)C(=O)NCC(=O)N2CCOCC2)[C@@H](O)[C@H]1O | -1.35% |
| COc1ccc(S(=O)(=O)N2CCC(C(=O)N3CCCC3)CC2)cc1C | -0.08% |
| O=C(COc1ccc2c3c(c(=O)oc2c1)CCC3)NC1CCCCC1 | -0.41% |
| CCOC(=O)/C=C/c1ccccc1O | 0.44% |
| CCOc1cccc(NC(=O)Cn2nc(-c3ccc4c(c3)OCCO4)ccc2=O)c1 | 9.11% (active) |
| Nc1nc2c(Br)ccc(Br)c2cc1C(=O)NCCc1ccccc1 | 3.73% |
| Cc1cc(Br)ccc1NC(=O)c1sc2ncn(CC(=O)N3CCN(c4ccccn4)CC3)c(=O)c2c1C | 11.3% (active) |
| Cc1csc(SCC(=O)Nc2ccc(C)c(S(=O)(=O)N(C)C)c2)n1 | -0.14% |
| C=CCN=C1NC(c2ccccc2)C(C(=O)OC)=C(C)N1Cc1ccc(C(F)(F)F)cc1 (configuration not stated) | -0.19% |
| O=C(Nc1nnc(-c2ccccc2F)s1)c1ccccc1F | 13.2% (active) |
| O=C(N[C@H](Cc1ccccc1)C(=O)N1CCCN(Cc2cccs2)CC1)[C@H]1O[C@@H](n2ccc(=O)[nH]c2=O)[C@H](O)[C@@H]1O | -1.49% |
| CSc1ccc(Oc2cccc3c2S(=O)(=O)N([C@H](C)c2ccccc2)C[C@@H](COCc2ccccc2)O3)cc1C | -0.66% |
| O=C(O)c1ccccc1-c1ccccc1C(=O)Nc1nccs1 | 1.5% |
| C=CCn1c(CCNC(=O)c2cccs2)n[nH]c1=S | -0.83% |
| Cc1cc(NCCc2c[nH]c3ccccc23)ccc1Oc1cccnc1 | 0.39% |
| CC(=O)c1cc2c(cc1NC(=O)Cn1nc(-c3ccc(F)cc3)ccc1=O)OCO2 | -0.49% |
| COc1cccc(NS(=O)(=O)c2ccc3[nH]cc(C(=O)NCCCOC(C)C)c(=O)c3c2)c1 | 10.3% (active) |
